Screens: PubChem BioAssay, National Center for Advancing Translational Sciences (NCATS)
In the library only some 4.2% were active in any assay of this set; here they are far more common.
VDR inh = blocks the human vitamin D receptor; P11473; VDR-SRC2-3 peptide fluorescence polarization, 2 h; Potency, µM, for the others: max response, negative = inhibition, hits mostly inhibitors; 400,000 compounds, 0.93% hits; AID 504847
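Compounds are added to VDR with labelled SRC2-3 coactivator peptide and held 2 h at room temperature. Inhibition of the VDR–peptide interaction is then read as a change in fluorescence polarization.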
12-LOX inh = ALOX12 (human) lipoxygenase inhibition; purified 12hLO, xylenol orange hydroperoxide absorbance; Potency, µM (series often up to 108 µM), for the others: top-dose activity change, negative = inhibition, usual class: inhibitors; 580,000 compounds, 1.1% hits; AID 1671190
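Purified human 12hLO at 150 nM in 25 mM Hepes, 0.01% Triton X-100, pH 7.0, preincubated 15 min at room temperature with compound. Reaction started with 40 uM arachidonic acid, 30 min at room temperature. Hydroperoxide measured by Fe-xylenol orange, 573/405 nm absorbance ratio.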
PLK1 PBD inh = blocks phosphopeptide binding to human PLK1 polo-box domain; P53350; Plk1 PBD binding of FITC phosphopeptide, fluorescence polarization; Potency, µM, for inactives: max response, negative = inhibition, actives largely listed as inhibitors; 360,000 compounds, 2.8% hits; AID 720504; also: series mostly up to about 57 µM; nearly all actives have a fitted effect of over 65% in size
Target sequence (P53350 whole entry, looked up, the tested form may be a part): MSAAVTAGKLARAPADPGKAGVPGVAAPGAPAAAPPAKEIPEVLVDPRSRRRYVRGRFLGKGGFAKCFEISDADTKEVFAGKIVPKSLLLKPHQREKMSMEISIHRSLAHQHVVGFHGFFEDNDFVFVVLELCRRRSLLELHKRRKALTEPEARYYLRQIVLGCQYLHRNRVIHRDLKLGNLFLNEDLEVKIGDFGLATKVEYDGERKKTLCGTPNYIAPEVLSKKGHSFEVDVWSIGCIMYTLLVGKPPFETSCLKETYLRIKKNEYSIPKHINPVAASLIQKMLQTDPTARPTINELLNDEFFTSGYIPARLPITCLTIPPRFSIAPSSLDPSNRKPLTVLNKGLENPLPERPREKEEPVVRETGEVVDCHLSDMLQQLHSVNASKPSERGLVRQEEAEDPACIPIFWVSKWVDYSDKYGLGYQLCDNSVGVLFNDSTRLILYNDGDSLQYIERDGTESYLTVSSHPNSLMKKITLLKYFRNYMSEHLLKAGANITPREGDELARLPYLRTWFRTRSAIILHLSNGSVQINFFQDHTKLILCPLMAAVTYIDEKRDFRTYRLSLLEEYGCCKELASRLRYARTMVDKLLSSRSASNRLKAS
Sfp inh = blocks B. subtilis Sfp PPTase activity; Q9F4F7; Biochemical Sfp PPTase activity, qHTS; Potency, µM, for inactives: largest response in the series, negative = inhibition, hits mostly inhibitors; 310,000 compounds, 3.5% hits; AID 1490;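 also: the enzyme is Sfp with the accession as filed and its product quenches rhodamine fluorescence; 0% = enzyme reaction without inhibitor and -100% = no enzyme wells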
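Fluorescence-quenching assay with 15 nM Sfp, 5 uM rhodamine-CoA and 12.5 uM BHQ-2-labelled ybbR peptide in pH 7.6 Hepes/MgCl2 buffer. Enzyme was pre-incubated with compound for 15 min at room temperature. Rate was taken from the 30-min fluorescence change (525/598 nm).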
* = called active by the depositor; ? = inconclusive; . = no result shown; ! = not active in a repeat. Calls follow the shape of the dose curve; as a rule, active = well fitted curve in the direction sought with a large enough effect; inconclusive = small, poorly fitted or top-dose-only effect, or another doubt; inactive = no such curve, though single readings can be large; an effect the other way counts as inactive or inconclusive. Unless noted, % is scaled to controls: 0 for no effect and ±100 for the full control effect; potency is read from the fitted curve at half-maximal effect.

SMILES	VDR inh	12-LOX inh	PLK1 PBD inh	Sfp inh
CCC(=O)N1CCN(c2nc(-c3ccco3)c3c(c2C#N)CC(C)(C)SC3)CC1	.	20µM*	.	.
Cc1ccc(Cn2cnc3c2c(=O)n(C)c(=O)n3C)cc1	.	-3%	.	.
CCC(=O)/C=C1/Sc2ccc(OC)cc2N1CC	0%	-3%	?	-11%
Cc1ccc(NC(=O)c2cc(-c3ccc(F)cc3)on2)cc1C	-30%	-15%	24µM*	24%
CN(C)CCCN1c2ccccc2Sc2ccc(Cl)cc21	?	?	-4%	79µM*!
Cc1ccc(S(=O)(=O)N(C)CC(=O)Nc2nc3ccccc3s2)cc1	11%	-18%	-9%	10%
COc1cccc(F)c1-c1ccc(COc2ccc3c(cnn3CCC(=O)O)c2)cc1	.	22µM*	.	.
COc1ccc(CCNC(=O)CC(Cc2ccc(C)cc2)C(=O)O)cc1OC (centres undefined)	-30%	19%	24µM*	13%
S=C1NCN(Cc2cccnc2)CN1	2%	-16%	0%	5%
CC(=O)NCc1ccc(C(=O)NCCc2c[nH]c3ccccc23)cc1	.	-35%	.	.
Cc1cc(C(=O)N/N=C/c2ccc(C(C)C)cc2)c2ccccc2n1	.	-1%	.	.
Clc1ccccc1-c1csc(Nc2cccnc2)n1	4%	?	-19%	32µM*
COc1ccc(Nc2nnc(Cc3ccccc3)c(=O)[nH]2)c(OC)c1	-12%	38%	-3%	0%
CN(C)c1ccc(N/C=C/C(=O)c2ccccc2)cc1	79µM*	-7%	9%	20µM*
COc1ccc(NC(=O)CN(C)C(=O)c2cc3c(s2)CCC3)cc1	4%	.	7.5µM*	.
CCOC(=O)c1c(C)oc2c1c(C(c1cccnc1)N1CCN(C)CC1)c(O)c1ccccc12 (centres undefined)	.	.	.	-26%
COc1ccc(C(=O)NCc2nnc(SCC(=O)NC3CCCCC3)n2C)cc1	-18%	40µM*	-23%	-2%
COC(=O)c1ccc([C@@H]2Nc3c(OC)ccc(C)c3[C@@H]3C=CC[C@@H]32)cc1	-3%	?	.	.
O=Nc1c(O)[nH]c2ccc(F)cc12	-29%	2%	-1%	20%
CCn1cc(CN2CCC(C(=O)Nc3ccc(Oc4ccccc4F)cc3)CC2)c(C)n1	8%	-3%	-6%	-3%
COc1ccc(-n2nc3c(N4CCC(C(=O)NCC(C)c5ccccc5)CC4)nnc(C)c3c2C)cc1 (centres undefined)	?	2%	6.7µM*	13%
COc1ccc(CCNC(=O)CSCc2ccc([N+](=O)[O-])cc2)cc1OC	?	-23%	9.5µM*	1%
O=C(Nc1ccc(-c2nnc3n2CCCC3)cc1)c1ccc(F)cc1F	.	35%	.	.
CCN1CCC(N(Cc2ccco2)C(=O)Nc2cc(Cl)ccc2C(=O)OC)CC1	.	6.3µM*	.	.
Cc1ccc(-c2nnc(-c3cccc(Br)c3)o2)cc1	?	0%	27µM*	18%
SMILES	VDR inh	12-LOX inh	PLK1 PBD inh	Sfp inh
COc1cc(C=C2C(=O)c3ccccc3C2=O)ccc1O	7%	-26%	-18%	-9%
COC(=O)c1ccccc1O	6%	.	.	12%
N=C(N)n1cccn1	2%	.	.	50µM*
O=C(Nc1nc(-c2ccc(Cl)cc2)cs1)NC1CCCCC1	-2%	50µM*	3%	13%
O=C(c1cccc(OC2CCN(Cc3ccc(F)cc3)CC2)c1)N1CCCC1	-18%	12%	21µM*	16%
Cc1sc2ncn(CC(=O)N(C)C3CCCCC3)c(=O)c2c1C	8%	-19%	-3%	.
COc1ccc2nc(Cl)cc(Cl)c2c1	-8%	0%	-4%	5%
COc1ccc(OC)c(C(=O)NC(CC(N)=O)c2ccc(N3CCC(Cc4ccccc4)CC3)c([N+](=O)[O-])c2)c1 (centres undefined)	-5%	-1%	1%	7%
CSc1ccc(S(=O)(=O)N2CCC(C(=O)NCCCn3ccnc3)CC2)cc1	-12%	15%	-9%	13%
COC(=O)C(=Cc1cc(Br)c(OC)c(Br)c1)C(=O)OC	8.9µM*	.	.	?
C/C(=C\c1cccc(Cl)c1Cl)C(=O)c1c(C)cc(C)[nH]c1=O	-5%	?	-2%	18%
CCCOC(=O)c1ccc(NC(=O)C2C3C=CC(O3)C2C(=O)O)cc1 (centres undefined)	-10%	?	-9%	79µM*
Cc1cc(O)ccc1Nc1nc(-c2sc(N)nc2C)cs1	-15%	?	?	-3%
Cc1ccc(S(=O)(=O)N2CCCCC2)cc1NC(=O)c1ccccc1Cl	3%	57%	-9%	.
NS(=O)(=O)c1ccc(-c2ccc(/C=C3\NC(=S)NC3=O)o2)cc1	79µM*	?	?	5.6µM*
O=C(CNC(=S)N(CCCN1CCOCC1)Cc1cccs1)NC1CCCC1	15%	0%	0%	9%
Cc1noc(C)c1-c1cncnc1NCc1cccnc1	-3%	?	.	56µM*
CC1C/C(=C/c2cccn2C)C(=O)/C(=C/c2cccn2C)C1 (centres undefined)	-9%	?	14%	?
COc1ccccc1NC(=O)CCS(=O)(=O)c1ccc2c(c1)NC(=O)C(C)S2 (centres undefined)	-6%	.	7%	17%
Cc1ccc(C(C)NC(=O)c2cccs2)cc1 (centres undefined)	-14%	10µM*	-11%	.
Cc1ccc(S(=O)(=O)N2[C@@H](c3ccc(Br)cc3)C(C(=O)O)=CC[C@H]2c2ccc(Cl)c(Cl)c2)cc1	?	-94%	24µM*	.
COc1cc(CNCCN2CCOCC2)ccc1OCC(=O)NC(C)(C)C	-8%	-14%	-7%	71µM*
COCCNC(=S)Nc1ccc(N2CCOCC2)c(S(=O)(=O)Nc2ccccc2OC)c1	?	?	21µM*	.
Cc1cc(Br)ccc1NC(=O)C(C)C	.	42%	.	.
S=C(Nc1ccccc1)N1N=C(c2cccs2)CC1c1cccs1 (centres undefined)	79µM*	-4%	12µM*	-7%
CC1=C(C(=O)OC(C)C)C(c2ccc(Cl)cc2)n2c(sc(=Cc3ccc(OCC(=O)O)cc3)c2=O)=N1 (centres undefined)	.	?	-20%	.
CC(C)COc1ccc(C(=O)CCN2CCCCC2)cc1	?	-21%	21µM*	-22%
C/C(=C\c1ccco1)C1C(C#N)=C(N)OC2=C1C(=O)CC(C)(C)C2 (centres undefined)	-5%	?	-13%	20µM*
Nc1cc(S(=O)(=O)O)cc2ccc(S(=O)(=O)O)cc12	5%	-32%	-10%	.
